The results in this text go back to PubChem BioAssay (EPA / NIEHS).

Broadly, the AC50 is the midpoint of the concentration-response curve, whichever way the signal moves.

The target of test [1] is human Serotonin, 5-Hydroxytryptamine Receptor 3 (5HT3), HTR3A (gene 3359) (UniProt P46098). The experiment in a line: NVS_LGIC_h5HT3: NovaScreen (NVS) Ligand-Gated Ion Channel Assay for human Serotonin, 5-Hydroxytryptamine Receptor 3 (5HT3) (AID 2283325). In short, it runs like this: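 Initially tested at 25 uM in duplicate, then up to 50 uM in concentration-response for actives, compounds competed with a radioligand for HEK293-derived human 5-HT3 receptor. Bound counts were measured by filtration and scintillation at 1 h; loss of signal versus DMSO.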

Test [2] concerns the target rat Neurokinin-1 Receptor (NK1), Tacr1 (gene 24807) (UniProt P14600). The experiment in a line: NVS_GPCR_rNK1: NovaScreen (NVS) G Protein-Coupled Receptor Assay for rat Neurokinin-1 Receptor (NK1) (AID 2283309). In short, it runs like this:
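Competitive radioligand binding to NK1 in rat submaxillary membranes, 1 h incubation, filtration and scintillation read-out. Compounds first screened at 25 uM in duplicate, then concentration-response for actives; signal loss relative to DMSO.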

Test [3] addresses rat Neonicotinoid receptor (NNR), Chrna7 (gene 25302) (UniProt Q05941). The experiment in a line: NVS_LGIC_rNNR_BungSens: NovaScreen (NVS) Ligand-Gated Ion Channel Assay for rat Neonicotinoid receptor (NNR) (AID 2283315). The procedure, abridged:
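Rat cortical membrane preparation incubated 2.5 h with tritiated or iodinated radioligand and test chemical. Bound radioactivity was filtered and counted by scintillation, and displacement was analysed against DMSO.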

Test [4] addresses rat Glutamate, AMPA Site (AMPA), Gria1 (gene 50592) (UniProt P19490). Put plainly: NVS_LGIC_rAMPA: NovaScreen (NVS) Ligand-Gated Ion Channel Assay for rat Glutamate, AMPA Site (AMPA) (AID 2283324). In short, it runs like this:
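Screening at 25 uM in duplicate preceded concentration series reaching 50 uM for qualifying compounds. Radioligand displacement on rat forebrain membranes, 1 h, filter-based scintillation readout; reduced binding relative to DMSO.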

Test [5] has as its target rat Opioid Receptor, Non-selective Sodium (Na+) Binding, Oprm1 (gene 25601) (UniProt P33535). Put plainly: NVS_GPCR_rOpiate_NonSelectiveNa: NovaScreen (NVS) G Protein-Coupled Receptor Assay for rat Opioid Receptor, Non-selective Sodium (Na+) Binding (AID 2283311). The procedure, abridged:
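Filtration radioligand binding on rat forebrain membrane preparations, read 1.5 h after dosing. Single-concentration 25 µM primary screen in duplicate, followed by singleton concentration series to 50 µM max for actives; DMSO baseline.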

The target in test [6] is rat Opioid Receptor, Non-selective Binding, Oprm1 (gene 25601) (UniProt P33535). The experiment in a line: NVS_GPCR_rOpiate_NonSelective: NovaScreen (NVS) G Protein-Coupled Receptor Assay for rat Opioid Receptor, Non-selective Binding (AID 2283318). The procedure, abridged: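 Filter-based radioligand displacement using rat forebrain membrane preparations, measured 1.5 h post-dosing. Single-concentration duplicate screen at 25 uM, follow-up in concentration series; activity taken as signal loss relative to DMSO.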

The target in test [7] is Sodium channel protein type 1 subunit alpha (Rattus norvegicus) (UniProt P04774). Put plainly: NVS_IC_rNaCh_site2: NovaScreen (NVS) Ion Channel Assay for rat Sodium Channel, Site 2 (NaCh) (AID 2283322).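 Note: hit means loss of radioligand binding signal relative to DMSO so AC50 marks displacement.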 The procedure, abridged: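 Initial duplicate single-point testing at 25 uM, followed by concentration-response runs for actives. Binding of radioligand to rat forebrain membranes quantified after 1 h via filter-based radiodetection.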

For test [8], the target named is rat Glutamate, NMDA Agonist Site (GluNMDA), Grin1 (gene 24408) (UniProt P35439). Put plainly: NVS_LGIC_rGluNMDA_Agonist: NovaScreen (NVS) Ligand-Gated Ion Channel Assay for rat Glutamate, NMDA Agonist Site (GluNMDA) (AID 2283327). In short, it runs like this: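 Radioligand displacement at the agonist site on rat forebrain membrane preparations, read by filter scintillation after 1 h. Chemicals were first run at 25 uM in duplicate; those passing threshold were titrated to a 50 uM maximum.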

The target of test [9] is human Constitutive Androstane Receptor (CAR), NR1I3 (gene 9970) (UniProt Q14994). Put plainly: NVS_NR_hCAR_Agonist: NovaScreen (NVS) Nuclear Receptor Binding Assay for human Constitutive Androstane Receptor Agonism (CAR) (AID 2283328). In short, it runs like this: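 Actives from a 25 uM duplicate screen were retested in singleton concentration series to 50 uM max. Biochemical TR-FRET assay on extracted CAR protein measured 1 h post-dose, with signal increase over DMSO control.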

For test [10], the target named is rat Somatostatin Receptor (SST), Sstr1 (gene 25033) (UniProt P28646). The experiment in a line: NVS_GPCR_rSST: NovaScreen (NVS) G Protein-Coupled Receptor Assay for rat Somatostatin Receptor (SST) (AID 2283314). In short, it runs like this:
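Single-concentration duplicate screen (25 uM), then concentration-response up to 50 uM for chemicals passing a threshold such as 30% inhibition. Membranes came from rat forebrain. Binding was measured 1 h post-dose by filter radiodetection and scintillation, relative to DMSO.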

The nature of test [11]: NVS_IC_rCaDHPRCh_L: NovaScreen (NVS) Ion Channel Assay for rat Calcium Channel, Type L, Dihydropyridine Site (CaDHPRCh_L) (AID 2283320). In short, it runs like this: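 Rat cortex membrane preparation; dihydropyridine-site radioligand displacement read 1 h post-dose by filtration and scintillation. Primary single-point screen 25 uM in duplicate, then concentration series to 50 uM maximum; DMSO as negative control.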

A further test has as its target Adra2b (gene 24174) (UniProt P19328). Put plainly: NVS_GPCR_rmAdra2B: NovaScreen (NVS) G Protein-Coupled Receptor Assay for hybird cells Adrenergic, Alpha 2B Receptor (Adra2B) (AID 2283306). In short, it runs like this: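 Compounds screened first at 25 uM in duplicate, with actives followed up in concentration-response; specific radioligand displacement from hybrid neuroglioma/blastoma cell membrane preparations measured by filter scintillation counting after 1 h, normalized to DMSO.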

Test [12] concerns the target Metabotropic glutamate receptor 1 (Rattus norvegicus) (UniProt P23385). Put plainly: NVS_GPCR_rmMGluR1: NovaScreen (NVS) G Protein-Coupled Receptor Assay for rat Glutamate Metabotropic Receptor 1 (MGluR1) (AID 2283305). In short, it runs like this: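 Binding to native receptor from rat cerebellum extract, measured as displacement of a radioligand (scintillation counting, filter separation) after 1 hour. Compounds tested at 25 uM in duplicate, then titrated to a 50 uM maximum.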

Test [13] concerns the target rat Neurokinin-3 Receptor (NK3), Tacr3 (gene 24808) (UniProt P16177). The experiment in a line: NVS_GPCR_rNK3: NovaScreen (NVS) G Protein-Coupled Receptor Assay for rat Neurokinin-3 Receptor (NK3) (AID 2283310). In short, it runs like this:
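Filter-based radioligand displacement on rat cortex membrane preparations, read by scintillation 2 h post-dose. Chemicals first tested in duplicate at 25 uM; actives followed up in concentration series with a 50 uM maximum.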

Test [14] concerns the target bovine Gamma-Aminobutyric Acid Type A Receptor BDZ, alpha 5 site (GABARa5), GABRA5 (gene 523515) (UniProt Q08E50). The experiment in a line: NVS_LGIC_bGABARa5: NovaScreen (NVS) Ligand-Gated Ion Channel Assay for bovine Gamma-Aminobutyric Acid Type A Receptor BDZ, alpha 5 site (GABARa5) (AID 2283323). In short, it runs like this: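 Tested first in duplicate at a single 25 uM, with hits re-run in concentration series to a 50 uM maximum. Bovine hippocampal membranes; specific radioligand displacement measured by filter scintillation counting 1 hr post-dose.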

Results filed as inconclusive are left out. Active and inactive are the calls of the source. Rule for the calls: active = hit-call score of the fitted dose curve at least 0.9, where 1 is the maximum; inconclusive = response in the unintended direction; inactive = score below 0.9.

Chain of rat Opioid Receptor, Non-selective Sodium (Na+) Binding, Oprm1 (gene 25601) (P33535 whole entry, looked up): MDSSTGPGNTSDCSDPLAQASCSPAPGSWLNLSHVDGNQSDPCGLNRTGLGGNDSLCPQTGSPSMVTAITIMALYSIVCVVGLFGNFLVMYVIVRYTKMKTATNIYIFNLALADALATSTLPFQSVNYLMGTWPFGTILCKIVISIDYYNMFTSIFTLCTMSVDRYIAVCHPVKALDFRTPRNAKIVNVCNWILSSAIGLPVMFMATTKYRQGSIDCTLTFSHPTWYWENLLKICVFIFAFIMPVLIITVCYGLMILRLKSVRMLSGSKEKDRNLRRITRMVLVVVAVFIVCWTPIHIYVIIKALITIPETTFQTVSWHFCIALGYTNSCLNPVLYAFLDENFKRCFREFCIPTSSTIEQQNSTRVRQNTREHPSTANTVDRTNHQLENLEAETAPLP
Chain of human Constitutive Androstane Receptor (CAR), NR1I3 (gene 9970) (Q14994 whole entry, looked up): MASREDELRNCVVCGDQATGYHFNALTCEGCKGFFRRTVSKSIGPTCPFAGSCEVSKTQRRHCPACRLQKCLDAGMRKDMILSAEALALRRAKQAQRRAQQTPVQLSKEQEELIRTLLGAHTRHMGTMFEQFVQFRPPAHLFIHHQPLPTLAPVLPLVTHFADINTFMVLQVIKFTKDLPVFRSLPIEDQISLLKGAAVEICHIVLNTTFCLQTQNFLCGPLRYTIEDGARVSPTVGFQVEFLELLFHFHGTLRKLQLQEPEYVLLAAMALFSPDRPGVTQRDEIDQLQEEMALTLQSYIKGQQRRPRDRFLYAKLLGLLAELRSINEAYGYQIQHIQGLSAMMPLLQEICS
Chain of rat Somatostatin Receptor (SST), Sstr1 (gene 25033) (P28646 whole entry, looked up): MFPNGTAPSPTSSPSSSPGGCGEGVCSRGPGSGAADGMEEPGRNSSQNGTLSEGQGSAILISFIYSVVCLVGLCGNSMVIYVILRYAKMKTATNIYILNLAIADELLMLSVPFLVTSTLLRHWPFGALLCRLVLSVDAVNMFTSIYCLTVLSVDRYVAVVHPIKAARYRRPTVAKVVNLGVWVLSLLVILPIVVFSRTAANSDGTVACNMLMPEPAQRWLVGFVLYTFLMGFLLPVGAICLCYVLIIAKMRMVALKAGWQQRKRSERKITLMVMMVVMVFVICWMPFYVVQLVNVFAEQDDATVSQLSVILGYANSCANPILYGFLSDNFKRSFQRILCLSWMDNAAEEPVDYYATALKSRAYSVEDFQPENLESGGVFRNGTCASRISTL
Chain of rat Glutamate, AMPA Site (AMPA), Gria1 (gene 50592) (P19490 whole entry, looked up): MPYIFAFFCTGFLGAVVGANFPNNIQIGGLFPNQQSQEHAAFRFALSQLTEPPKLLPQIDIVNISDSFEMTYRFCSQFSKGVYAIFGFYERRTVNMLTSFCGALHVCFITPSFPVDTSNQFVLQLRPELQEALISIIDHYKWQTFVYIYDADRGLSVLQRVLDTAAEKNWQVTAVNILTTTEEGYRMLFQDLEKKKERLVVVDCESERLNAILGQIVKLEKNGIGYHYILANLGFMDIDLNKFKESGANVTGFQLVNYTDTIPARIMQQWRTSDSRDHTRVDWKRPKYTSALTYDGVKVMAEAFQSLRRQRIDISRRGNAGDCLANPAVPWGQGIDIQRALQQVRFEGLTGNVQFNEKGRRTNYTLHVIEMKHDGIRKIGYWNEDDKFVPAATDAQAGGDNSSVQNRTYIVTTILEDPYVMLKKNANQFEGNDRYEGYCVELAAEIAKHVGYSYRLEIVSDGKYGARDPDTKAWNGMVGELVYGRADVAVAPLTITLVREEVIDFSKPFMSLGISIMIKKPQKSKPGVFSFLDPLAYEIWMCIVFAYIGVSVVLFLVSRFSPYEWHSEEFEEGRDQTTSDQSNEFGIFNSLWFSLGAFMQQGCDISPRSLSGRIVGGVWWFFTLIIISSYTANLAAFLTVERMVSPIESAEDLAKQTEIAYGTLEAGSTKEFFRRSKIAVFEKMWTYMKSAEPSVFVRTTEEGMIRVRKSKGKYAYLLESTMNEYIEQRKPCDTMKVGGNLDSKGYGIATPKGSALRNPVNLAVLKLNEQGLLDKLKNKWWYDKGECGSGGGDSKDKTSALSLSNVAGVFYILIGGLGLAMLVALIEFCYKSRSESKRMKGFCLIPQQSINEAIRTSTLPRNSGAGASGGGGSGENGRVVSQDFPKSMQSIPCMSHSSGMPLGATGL
Chain of human Serotonin, 5-Hydroxytryptamine Receptor 3 (5HT3), HTR3A (gene 3359) (P46098 whole entry, looked up): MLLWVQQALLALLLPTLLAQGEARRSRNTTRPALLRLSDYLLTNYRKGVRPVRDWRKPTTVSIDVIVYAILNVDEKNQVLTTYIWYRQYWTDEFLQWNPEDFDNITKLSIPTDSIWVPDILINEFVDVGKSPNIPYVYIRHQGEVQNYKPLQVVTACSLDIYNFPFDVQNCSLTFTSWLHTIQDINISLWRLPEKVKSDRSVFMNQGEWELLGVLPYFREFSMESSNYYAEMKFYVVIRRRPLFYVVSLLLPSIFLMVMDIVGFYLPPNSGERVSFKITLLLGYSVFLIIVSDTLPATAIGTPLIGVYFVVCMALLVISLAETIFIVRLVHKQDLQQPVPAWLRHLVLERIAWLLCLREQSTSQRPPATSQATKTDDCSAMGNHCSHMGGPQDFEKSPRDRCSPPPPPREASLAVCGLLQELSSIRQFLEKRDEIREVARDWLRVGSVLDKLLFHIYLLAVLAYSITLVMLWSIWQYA
Chain of rat Opioid Receptor, Non-selective Binding, Oprm1 (gene 25601) (P33535 whole entry, looked up): as the sequence (P33535 whole entry, looked up) above
Chain of Adra2b (gene 24174) (P19328 whole entry, looked up): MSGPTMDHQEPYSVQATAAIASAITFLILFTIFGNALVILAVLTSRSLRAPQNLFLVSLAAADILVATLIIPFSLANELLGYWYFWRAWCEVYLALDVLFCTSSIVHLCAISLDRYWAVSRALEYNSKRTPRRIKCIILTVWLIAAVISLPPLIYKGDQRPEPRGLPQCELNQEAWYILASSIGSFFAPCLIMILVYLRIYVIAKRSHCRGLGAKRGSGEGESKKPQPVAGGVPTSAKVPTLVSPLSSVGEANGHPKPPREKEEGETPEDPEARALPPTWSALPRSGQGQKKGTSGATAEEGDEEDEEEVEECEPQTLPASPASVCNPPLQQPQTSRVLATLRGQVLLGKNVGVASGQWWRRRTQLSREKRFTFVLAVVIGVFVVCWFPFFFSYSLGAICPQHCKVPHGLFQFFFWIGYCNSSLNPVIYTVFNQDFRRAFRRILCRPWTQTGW
Chain of rat Neurokinin-1 Receptor (NK1), Tacr1 (gene 24807) (P14600 whole entry, looked up): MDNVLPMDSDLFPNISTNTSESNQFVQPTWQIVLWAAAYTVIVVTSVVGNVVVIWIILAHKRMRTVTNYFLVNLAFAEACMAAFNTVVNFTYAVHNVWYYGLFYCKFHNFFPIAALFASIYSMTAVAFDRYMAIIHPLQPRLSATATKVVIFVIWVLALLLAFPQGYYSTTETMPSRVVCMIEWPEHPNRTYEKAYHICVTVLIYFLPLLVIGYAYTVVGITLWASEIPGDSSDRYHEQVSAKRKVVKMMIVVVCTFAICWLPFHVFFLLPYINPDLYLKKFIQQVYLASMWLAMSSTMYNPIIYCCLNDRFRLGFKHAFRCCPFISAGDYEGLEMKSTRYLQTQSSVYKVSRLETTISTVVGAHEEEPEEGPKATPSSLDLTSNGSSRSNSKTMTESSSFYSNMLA
Chain of rat Neonicotinoid receptor (NNR), Chrna7 (gene 25302) (Q05941 whole entry, looked up): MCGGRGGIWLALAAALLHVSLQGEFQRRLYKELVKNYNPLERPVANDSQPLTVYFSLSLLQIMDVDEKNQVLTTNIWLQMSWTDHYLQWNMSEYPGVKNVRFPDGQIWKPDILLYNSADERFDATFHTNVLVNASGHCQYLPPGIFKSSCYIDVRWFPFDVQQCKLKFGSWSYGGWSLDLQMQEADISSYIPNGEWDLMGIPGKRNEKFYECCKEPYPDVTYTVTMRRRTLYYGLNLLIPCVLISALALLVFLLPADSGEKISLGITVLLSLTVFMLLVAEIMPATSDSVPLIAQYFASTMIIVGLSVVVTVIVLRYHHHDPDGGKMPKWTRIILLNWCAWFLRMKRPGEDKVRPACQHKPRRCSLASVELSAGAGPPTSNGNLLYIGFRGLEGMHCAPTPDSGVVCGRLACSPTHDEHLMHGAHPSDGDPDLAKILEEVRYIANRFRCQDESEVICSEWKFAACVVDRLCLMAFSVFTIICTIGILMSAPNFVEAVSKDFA
Chain of rat Neurokinin-3 Receptor (NK3), Tacr3 (gene 24808) (P16177 whole entry, looked up): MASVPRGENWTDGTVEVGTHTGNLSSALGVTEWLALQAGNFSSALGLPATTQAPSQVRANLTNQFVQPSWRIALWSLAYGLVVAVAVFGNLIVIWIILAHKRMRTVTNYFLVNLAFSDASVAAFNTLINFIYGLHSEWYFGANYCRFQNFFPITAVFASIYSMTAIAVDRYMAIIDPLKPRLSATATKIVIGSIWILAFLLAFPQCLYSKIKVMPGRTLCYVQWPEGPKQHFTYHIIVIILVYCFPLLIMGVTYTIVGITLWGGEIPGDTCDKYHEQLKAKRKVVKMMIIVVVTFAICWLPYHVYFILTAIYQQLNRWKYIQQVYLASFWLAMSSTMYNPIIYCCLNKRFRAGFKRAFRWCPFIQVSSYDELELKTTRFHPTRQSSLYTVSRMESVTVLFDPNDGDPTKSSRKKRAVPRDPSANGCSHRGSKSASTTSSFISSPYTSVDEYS

With `NCC1(Cc2noc(=O)[nH]2)CCCCC1`, the outcome in [1] was inactive.

Take `CCOC(=O)C(C)(C)Oc1ccc(Cl)cc1`: the outcome in test [2] and in test [3] was inactive.

As for `CCCCCCCCCCCCCCCC`, the outcome in [1] was inactive.

`CCOc1ccc2c(c1)C(C)=CC(C)(C)N2`: the outcome in test [4] and in [1] was inactive.

As for `CCCCCCCC=O`, the result in test [4] was inactive.

`Oc1ccc2c(c1)OC[C@@H](N1CCC(O)(c3ccc(F)cc3)CC1)[C@H]2O`: the compound was classed as inactive in test [5], in test [6], in [7], in test [1], in [8] and in test [9].

With `Cc1cc(=O)[nH]c(=S)[nH]1`, the half-maximal activity concentration (AC50) in [10] was 13.2 µM (active). Moreover, the result in [11] was inactive.

Regarding `CN1CCN(Cc2cc(-c3ccc4[nH]c(=O)oc4c3)co2)[C@@H](c2ccc(F)cc2)C1`, the half-maximal activity concentration (AC50) with Adra2b (gene 24174) is 15.8 µM (active); in [2], 22 µM (active); in test [11], 15 µM (active); in test [7], 7.72 µM (active). For the same compound, in [5], the compound was classed as inactive.

In the case of `COc1cc(-c2nc(NC(=O)c3cc4cc(C)cc(C)c4n3CC(=O)O)sc2CCC2CCCCC2)c(OC)cc1Cl`, the results for the AC50 in test [11] and in [7] were 6.08 µM (active) and 9.13 µM (active), respectively.

Consider `Nc1ccc(S(=O)(=O)c2ccc(N)cc2)cc1`, for which the outcome in [5] was inactive.

On to `CCOC(=O)CCC(=O)OCC`, for which the outcome in test [7] was inactive.

As for `CC1(C)CC(N=C=O)CC(C)(CN=C=O)C1` (centres undefined), in test [12], the call was inactive.

As to `Cc1cc(NC(=O)C(=O)O)cc(C)c1Oc1ccc(O)c2c1CCC2`, the compound was called inactive in test [6] and in test [4].

In the case of `CCc1c(C(=O)NN2CCCCC2)nn(-c2ccc(Cl)cc2Cl)c1-c1ccc(Br)cc1`, the outcome in test [13] and in [11] was inactive. Further, the AC50 in [7] is 11.5 µM (active).

Regarding `CNC(=O)[C@H]1O[C@@H](n2cnc3c(NCc4cc(Cl)ccc4OCc4cc(C)no4)ncnc32)[C@H](O)[C@@H]1N`, the outcome in the test with Adra2b (gene 24174) was inactive. For the same compound, the half-maximal activity concentration (AC50) in [10] was 37.9 µM (active).

With `CC(C)(C)c1cc(O)c(C(C)(C)C)cc1O`, the AC50 in test [10] is 3.63 µM (active). Also, the call in test [9] was inactive.

In the case of `CCCCCCCCCCCCCO`, the result in test [9] was inactive.

Turning to `CCCCc1ccc2c(n1)[C@@H](c1ccc(OC)cc1C[C@H](C)C(=O)O)[C@H](C(=O)O)[C@H]2c1ccc2c(c1)OCO2`, the concentration at half-maximal activity (AC50) in test [14] is 27.5 µM (active).

As for `Cc1nc(-c2ccc3c(c2)CCN(CCC2CCC(NC(=O)/C=C/c4ccc(F)cc4)CC2)CC3)no1` (centres undefined), the compound was classed as inactive in test [3]. Also, the AC50 in [7] was 0.265 µM (active).

Regarding `Cc1c(C(=O)O)c(O)cc2c1C(=O)c1c(O)c([C@@H]3O[C@H](CO)[C@@H](O)[C@H](O)[C@H]3O)c(O)c(O)c1C2=O`, in test [7], the call was inactive.
